Most compounds without a hit are left out; they make up all but 0.99% or so of the library.
TRPML1 blocker – inhibitors of human TRPML1 channel; Q9GZU1; TRPML1-inducible cells, Ca2+ dye fluorescence, FDSS; hits give low values; inhibition of EC80 agonist-evoked calcium signal; activity change, negative = inhibition, % (no concentration beside the values); 0.02% of 390,000 active; in the data active = activity change below about -50%; inconclusive = between about -30% and that limit;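 note: stimulus is agonist 54-4 at its EC80 concentration; % is set by controls: 0 for no effect and ±100 for the full control effect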
Target sequence (Q9GZU1 whole entry, looked up): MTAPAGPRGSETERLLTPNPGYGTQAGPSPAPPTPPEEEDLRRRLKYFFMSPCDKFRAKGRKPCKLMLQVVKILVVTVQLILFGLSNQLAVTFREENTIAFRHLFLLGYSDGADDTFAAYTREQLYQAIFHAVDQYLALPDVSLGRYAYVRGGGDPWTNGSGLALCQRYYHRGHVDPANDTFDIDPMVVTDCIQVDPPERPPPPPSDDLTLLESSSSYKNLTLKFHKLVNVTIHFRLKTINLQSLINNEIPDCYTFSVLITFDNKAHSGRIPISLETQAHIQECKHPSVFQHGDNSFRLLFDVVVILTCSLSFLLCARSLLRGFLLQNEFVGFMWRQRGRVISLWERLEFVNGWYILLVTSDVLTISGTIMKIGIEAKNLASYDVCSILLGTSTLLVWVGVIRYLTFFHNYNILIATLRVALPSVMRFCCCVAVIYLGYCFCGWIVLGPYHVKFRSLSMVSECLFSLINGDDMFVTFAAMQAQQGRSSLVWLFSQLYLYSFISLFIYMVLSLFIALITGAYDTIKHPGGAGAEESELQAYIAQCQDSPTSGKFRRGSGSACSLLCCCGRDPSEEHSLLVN
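TRPML1-DL cells, Tet-induced overnight (~16 h, 37 °C) at 1,500 cells/well, were loaded with Ca8 no-wash dye plus quencher for 45-90 min at room temperature. Compounds were pinned during FDSS kinetic reading; agonist 54-4 at EC80 (4 uM final) then added.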
TRPV1 agonist – activates the human vanilloid receptor TRPV1 | activation, % at 8.33 µM | 0.19% of 320,000 active | TRPV1-expressing cells, Fluo-8 calcium influx, agonist mode | Q8NER1; in the data active = activation above about 80%; inconclusive = between about 30% and that limit; note: 0% is about no effect
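Cells expressing TRPV1 were dye-loaded with Fluo-8 and read kinetically: 10 s baseline, 3 min after compound (agonist portion), then 2 min after EC20 capsaicin (allosteric enhancer portion). Calcium-bound dye fluorescence at 480/520 nm.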
TRHR PAM – TRH receptor (human) allosteric enhancement. P34981. AID 493056. 0.66% of 360,000 active. enhancement, % at 2 µM. TRHR cells, fluo-8 calcium fluorescence, EC20 TRH enhancement; in the data active = enhancement above about 30%; note: 0% is about no effect
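TRHR-expressing cells loaded with fluo-8 calcium dye were read kinetically (ex 480/em 530) during compound addition, then stimulated with an EC20 of TRH (10 nM final). Enhancement of the Gq-mediated intracellular calcium response was scored.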
TRHR agonist – TRH receptor (human) agonism; P34981; 0.18% of 360,000 active; TRHR cells, calcium flux fluo-8, FDSS agonist mode; AID 493084; activation, % at 2 µM; in the data active = activation above about 30%; note: 0% is about no effect
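Read-out: compound-evoked intracellular calcium rise in TRHR cells, fluo-8 dye, kinetic FDSS fluorescence at 1 s/cycle following a 10-cycle baseline. Cells cultured overnight before dye loading (30 min–1.5 h, RT).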
TRPV1 PAM – human TRPV1 potentiation | 0.02% of 320,000 active | potentiation, % at 8.33 µM | TRPV1-expressing cells, Fluo-8 calcium influx, capsaicin EC20 potentiation; in the data active = potentiation above about 80%; inconclusive = between about 30% and that limit; note: 0% is about no effect
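TRPV1-expressing cells were cultured overnight at 35.5C and loaded with Fluo-8 calcium dye for 40 to 90 min at room temperature. After a 10 s baseline, compound was added and calcium influx was read kinetically for 3 min (ex 480/em 520 nm).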
TRPML1 agonist – agonists of human TRPML1 channel; Q9GZU1; activation, % (concentration not given with the values); 0.12% of 410,000 active; TRPML1-expressing cells, Ca2+ dye fluorescence, FDSS; in the data active = activation above about 50%; inconclusive = mostly about 30% to 49%; note: 0% is about no effect
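Kinetic FDSS Ca2+ read in Tet-induced TRPML1-DL cells (ABD Ca8 dye plus quencher, 45-90 min RT loading): baseline, then compound, then 110 s agonist window; EC80 agonist 54-4 at 4uM final added afterwards for a 110 s antagonist window.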
Active calls of the source: *; ? = inconclusive; nt = not tested or not shown.

SMILES	TRPML1 blocker	TRPV1 agonist	TRHR PAM	TRHR agonist	TRPV1 PAM	TRPML1 agonist
O=C(NCCC1=CCCCC1)c1ccc([N+](=O)[O-])cc1	17	89*	-5	-2	-20	2
CCc1cc2c(=O)oc(-c3ccccc3F)nc2s1	-19	7	37*	1	-9	1
CC(C)c1ccc(/C=C/C(=O)NCCCc2ccccc2)cc1	10	?	-1	1	-8	3
COc1ccc(C(C)=O)cc1COC(=O)CNC(=O)c1ccc(Cl)cc1	2	-5	-8	-2	?	1
Cc1ccc(OC(=O)c2cccc(C(=O)Oc3ccc(C)cc3)n2)cc1	-20	0	-4	1	-3	3
COc1cccc(NC(=S)NNC(=O)Cn2nc([N+](=O)[O-])cc2C)c1	-7	-1	41*	0	15	1
CCOC(=O)Cn1c(=O)n(C2CCCCC2)c2nc(-c3ccc(Cl)cc3)nc(C(N)=O)c21	-2	nt	5	0	nt	0
Cc1ccc(CN2COc3ccc4c(-c5ccccc5)cc(=O)oc4c3C2)cc1	-6	nt	55*	1	nt	1
S=C1NC2=C(CCCC2=C2SCCS2)C(c2ccccc2)N1 (configuration not stated)	-1	-2	37*	0	9	0
Cc1ccc(CNC(=O)c2nc(SCc3ccc(F)cc3)ncc2Cl)cc1	18	nt	42*	4	nt	3
O=C(C[C@H]1C(=O)N(C2CCCCC2)C[C@@H]1Cc1ccccc1)Nc1ccccc1	-14	85*	15	0	10	0
O=C(Nc1ccc(F)cc1F)c1cc(CN2CCOCC2)on1	-2	nt	3	0	nt	0
CCn1c(/C=C/c2ccc(O)cc2)nc2ccccc2c1=O	-17	-1	-4	-2	5	2
COc1ccc(C(=O)C2C(=O)C(=O)N(Cc3ccco3)C2c2cccs2)cc1 (configuration not stated)	nt	nt	nt	nt	nt	-1
COc1cc(N2Cc3ccccc3C2)ccc1C=O	0	-1	0	-1	94*	0
O=C(Nc1ccccc1)c1csc(-c2ccccc2)n1	5	85*	-3	-1	23	3
Cc1cc(CNC(=S)Nc2ccc(Br)cc2Cl)nn1C	19	94*	22	-1	-22	1
COc1ccccc1NC(=O)CCN1C(=O)C2CC=CCC2C1=O (configuration not stated)	44	1	35*	0	6	0
COc1ccc(OC)c(NC(=O)C(Sc2ccccc2)c2ccccc2)c1 (configuration not stated)	-52*	-1	2	0	-6	3
CCN(CCCNC(=O)c1nn(-c2ccc(C)cc2)c(=O)c2c1c1ccccc1n2C)c1ccccc1	22	nt	4	1	nt	1
COc1ccc(CNCCCSc2nnnn2C)c(OC)c1	-8	nt	0	1	nt	-1
C=C(C)C1CC=C(C)/C(=N/NC(=O)c2ccccc2[N+](=O)[O-])C1 (configuration not stated)	4	3	36*	1	-13	2
Cc1cc(O)cc2c1O[C@](C)(CCC(=O)O)CC2	nt	nt	nt	nt	nt	0
CCCCOC(=O)c1ccc(NC(=O)c2ccc3c(c2)CCCN3S(C)(=O)=O)cc1	-5	nt	3	9	nt	1
O=S(=O)(c1ccc2c(c1)OCCO2)N1CCN(S(=O)(=O)c2cccc3cccnc23)CC1	nt	nt	1	2	nt	nt
O=C(CNC(=O)c1ccc(Cl)cc1Cl)NCCCn1ccnc1	6	-6	31*	-1	-6	1
CC(=O)c1ccc(NC(=O)N2CCN(c3ccc(C)cc3)C(C)C2)cc1 (configuration not stated)	18	84*	2	-1	2	0
N#Cc1ccc(NC(=O)Nc2ccc(Oc3ccc(NC(=O)Nc4ccc(C#N)cc4)cc3)cc2)cc1	2	?	37*	0	7	-1
COc1cc(O)c(C(CC(=O)N2CCCCC2)c2cc(OC)c(OC)c(OC)c2)c(OC)c1 (configuration not stated)	7	1	-1	0	?	1

High-throughput results: PubChem, National Center for Advancing Translational Sciences (NCATS)
